The values below come from PubChem BioAssay (Tox21).

Assay [1] in a line: qHTS assay to identify small molecule agonists of the sonic hedgehog signaling (Shh) pathway (AID 1259368).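 Also: NIH/3T3-derived 3T3Gli1-Luc cells carrying a stable Gli1-driven firefly luciferase reporter; series mostly up to about 92 µM; nearly all actives have a fitted effect of over 15% in size.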 The method, boiled down:
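Luminescent signal was taken as a measure of Gli1-controlled luciferase expression in stably transfected NIH/3T3-derived cells that had been treated for 24 hr with compounds delivered in DMSO.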
(qHTS replaces the single test concentration by a dilution series.)

Assay [2] can be described thus: qHTS assay to identify small molecule antagonists of the sonic hedgehog signaling (Shh) pathway (AID 1259369). Also: nearly all actives have a fitted effect of over 45% in size. Also: potency is read from the fitted curve at half-maximal effect. A digest of the protocol:
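Screening used 3T3Gli1-Luc cells at 2,000 per well, compounds delivered in DMSO, and conditioned medium as agonist stimulus; plates incubated 24hr at 37 C and 5% CO2 before a 30min luciferase step.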

In assay [3] the target is Estrogen receptor beta (Homo sapiens) (UniProt Q92731). In words: qHTS assay to identify small molecule antagonists of the estrogen receptor beta (ER-beta) signaling pathway (AID 1259378; active = well fitted inhibition curve with a large enough effect in the signal ratio in the repeat runs, not every such curve was filed as active; the % refers to the signal ratio). A digest of the protocol: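 ER-beta-UAS-bla HEK293T (GripTite) cells in 2% charcoal-stripped FBS medium were preincubated 6 hr at 37C, dosed with compound, then stimulated with 1 nM E2 (final) for 16 hr; beta-lactamase reporter read by B/G FRET fluorescence after 2 hr substrate loading.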
Sequence of Estrogen receptor beta (Homo sapiens) (Q92731 whole entry, looked up): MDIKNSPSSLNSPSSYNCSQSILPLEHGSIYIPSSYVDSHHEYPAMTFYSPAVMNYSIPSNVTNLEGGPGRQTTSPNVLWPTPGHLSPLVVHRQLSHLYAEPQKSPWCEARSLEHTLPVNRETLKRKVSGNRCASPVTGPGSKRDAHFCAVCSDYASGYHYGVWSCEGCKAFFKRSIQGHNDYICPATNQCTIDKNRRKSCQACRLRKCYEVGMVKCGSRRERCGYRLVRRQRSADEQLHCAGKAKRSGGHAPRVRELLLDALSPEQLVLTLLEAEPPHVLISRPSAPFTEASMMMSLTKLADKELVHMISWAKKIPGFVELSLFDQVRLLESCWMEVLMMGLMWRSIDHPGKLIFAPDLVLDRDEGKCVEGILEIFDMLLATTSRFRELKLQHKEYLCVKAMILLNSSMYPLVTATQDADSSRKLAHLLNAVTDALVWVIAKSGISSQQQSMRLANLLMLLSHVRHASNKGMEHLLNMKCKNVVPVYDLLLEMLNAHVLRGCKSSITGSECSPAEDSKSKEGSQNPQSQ

Assay [4] can be described thus: qHTS assay to identify small molecule agonists of the estrogen receptor beta (ER-beta) signaling pathway - cell viability counter screen (AID 1259380; active = well fitted curve in the direction sought with a large enough effect in the repeat runs; an effect the other way counts as inactive or inconclusive; also: nearly all actives have a fitted effect of over 30% in size; also: potency is read from the fitted curve at half-maximal effect). The method, boiled down:
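Viability of ER-beta-UAS-bla HEK293T cells was determined by CellTiter-Glo luminescence following 16 hr treatment with test compounds at 37C.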

The nature of assay [5]: qHTS assay to identify small molecule antagonists of the estrogen receptor beta (ER-beta) signaling pathway - cell viability counter screen (AID 1259382; active = well fitted curve in the direction sought with a large enough effect in the repeat runs; an effect the other way counts as inactive or inconclusive; also: nearly all actives have a fitted effect of over 55% in size; also: potency is read from the fitted curve at half-maximal effect). A digest of the protocol:
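Tox21 10K library tested in qHTS format on ER-beta-bla HEK293T cells stimulated with 1nM E2; 16 hr treatment at 37C. Same-well CellTiter-Glo luminescence served as the cell viability measure.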

The target of assay [6] is Estrogen receptor (Homo sapiens) (UniProt P03372). The assay can be described thus: qHTS assay to identify small molecule agonists of the estrogen receptor alpha (ER-alpha) signaling pathway in the presence of an antagonist (AID 1259383). Also: top concentration of the series differs between compounds; nearly all actives have a fitted effect of over 15% in size. The method, boiled down:
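In VM7Luc4E2 cells, 4,000 per well, compounds at 15 concentrations were co-incubated 22hr at 37C with 10.0nM final ICI-182,780. Luminescence from the stably transfected 4×ERE-luciferase reporter was recorded 30min after ONE-Glo addition.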

The nature of assay [7]: qHTS assay to identify small molecule agonists of the androgen receptor (AR) signaling pathway in the presence of an antagonist - cell viability counter screen (AID 1259379; active = well fitted curve in the direction sought with a large enough effect in the repeat runs; an effect the other way counts as inactive or inconclusive; also: nearly all actives have a fitted effect of over 25% in size; also: potency is read from the fitted curve at half-maximal effect). A digest of the protocol:
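In MDA-kb2 cells (human breast carcinoma, MMTV-luciferase), compounds at 15 concentrations plus 3.0uM nilutamide; 16 hr, 37C, 0% CO2; CellTiter-Fluor fluorescence read for viability.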

Assay [8] in a line: qHTS assay to identify small molecule agonists or antagonists of the thyroid stimulating hormone receptor (TSHR) signaling pathway - wild type cell line counter screen (AID 1259384). The method, boiled down:
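Wild-type HEK293 cells were plated 18 h at 37 C/5% CO2, pin-dosed with compound plus Ro20-1724 medium, held 30 min at room temperature, then given cAMP-d2 and anti-cAMP-cryptate; fluorescence was read after 1 h. Fifteen concentrations, triplicate.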

Assay [9] deals with Androgen receptor (Homo sapiens) (UniProt P10275). In words: qHTS assay to identify small molecule agonists of the androgen receptor (AR) signaling pathway in the presence of an antagonist (AID 1259381). Also: nearly all actives have a fitted effect of over 15% in size. The method, boiled down: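 Here, 15-concentration compound series were pin-transferred onto MDA-kb2 MMTV-luciferase cells already dosed with nilutamide (3.0uM final). After 16hr at 37C, ONE-Glo was added and luminescence read 30min later at room temperature.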
Sequence of Androgen receptor (Homo sapiens) (P10275 whole entry, looked up): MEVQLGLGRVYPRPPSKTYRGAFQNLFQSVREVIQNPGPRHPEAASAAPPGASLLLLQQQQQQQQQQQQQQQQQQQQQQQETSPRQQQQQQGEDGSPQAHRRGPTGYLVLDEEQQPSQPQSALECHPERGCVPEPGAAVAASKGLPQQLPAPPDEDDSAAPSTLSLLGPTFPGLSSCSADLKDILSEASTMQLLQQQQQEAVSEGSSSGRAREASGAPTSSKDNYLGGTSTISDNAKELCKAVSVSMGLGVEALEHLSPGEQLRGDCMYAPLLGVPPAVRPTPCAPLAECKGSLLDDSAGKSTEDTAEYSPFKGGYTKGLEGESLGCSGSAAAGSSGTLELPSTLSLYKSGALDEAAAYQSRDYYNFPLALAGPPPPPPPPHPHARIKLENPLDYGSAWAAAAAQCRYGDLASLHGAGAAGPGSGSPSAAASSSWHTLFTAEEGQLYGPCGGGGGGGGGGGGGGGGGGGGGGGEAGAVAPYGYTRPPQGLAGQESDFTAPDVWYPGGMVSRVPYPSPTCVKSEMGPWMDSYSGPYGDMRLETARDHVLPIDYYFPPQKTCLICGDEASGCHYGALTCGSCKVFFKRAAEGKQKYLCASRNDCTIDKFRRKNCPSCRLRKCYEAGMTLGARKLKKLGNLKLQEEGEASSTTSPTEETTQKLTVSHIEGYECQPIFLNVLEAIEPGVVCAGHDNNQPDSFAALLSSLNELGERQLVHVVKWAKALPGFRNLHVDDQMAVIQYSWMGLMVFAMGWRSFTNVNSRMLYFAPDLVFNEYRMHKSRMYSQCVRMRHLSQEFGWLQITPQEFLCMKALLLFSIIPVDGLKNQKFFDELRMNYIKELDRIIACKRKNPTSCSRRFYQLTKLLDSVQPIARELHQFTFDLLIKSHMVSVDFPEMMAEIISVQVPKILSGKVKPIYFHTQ

Records with an inconclusive call do not appear. The source made the active and inactive calls. Unless noted, calls follow the shape of the full dose curve.

Sequence of Estrogen receptor (Homo sapiens) (P03372 whole entry, looked up): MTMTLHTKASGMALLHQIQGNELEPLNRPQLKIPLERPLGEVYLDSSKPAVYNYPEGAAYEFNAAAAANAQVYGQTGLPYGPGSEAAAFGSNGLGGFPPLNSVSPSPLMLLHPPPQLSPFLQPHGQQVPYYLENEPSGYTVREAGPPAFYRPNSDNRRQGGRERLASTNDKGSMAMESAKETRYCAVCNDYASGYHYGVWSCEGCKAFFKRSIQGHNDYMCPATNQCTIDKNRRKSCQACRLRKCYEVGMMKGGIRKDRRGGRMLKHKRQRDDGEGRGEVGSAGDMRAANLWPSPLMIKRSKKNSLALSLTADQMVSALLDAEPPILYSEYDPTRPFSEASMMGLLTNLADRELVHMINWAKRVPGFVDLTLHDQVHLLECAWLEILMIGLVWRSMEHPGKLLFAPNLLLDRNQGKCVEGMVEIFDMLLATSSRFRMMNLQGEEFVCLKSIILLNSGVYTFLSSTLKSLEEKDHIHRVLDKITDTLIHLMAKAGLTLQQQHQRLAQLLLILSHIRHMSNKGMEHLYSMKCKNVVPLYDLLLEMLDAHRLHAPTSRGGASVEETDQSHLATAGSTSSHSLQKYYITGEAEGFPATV

For `O=Cc1c2ccccc2c(Cl)c2ccccc12`, the Potency entry in assay [1], in [2], in assay [3], in assay [4], in assay [5] and in [6] was “inactive” each time.

Turning to `Oc1cccc(Nc2ccccc2)c1`, the Potency entry in [1], in [2], in assay [7], in [4] and in assay [5] was “inactive” throughout. Also, the compound was called inactive in assay [8].

Take `N#CCc1ccc(Cl)cc1Cl`: the Potency result in [1], in [2], in assay [7], in [4], in assay [5] and in assay [6] was “inactive” in each case. In addition, the compound was called inactive in assay [8].

As for `Cc1ccc(OC(=O)c2ccccc2O)cc1`, the Potency result in assay [1], in [2], in [7], in [4] and in assay [5] was “inactive” in each case.

Regarding `NC(=O)c1ccncc1`, the Potency result in assay [1], in assay [2], in [7], in [4], in assay [9] and in assay [5] was “inactive” in each case. Further, the outcome in [8] was inactive.

As to `CCOC(C)=O`, the Potency entry in assay [1], in assay [2], in assay [7], in assay [4], in [5] and in assay [6] was “inactive” throughout. Moreover, in assay [8], the compound was classed as inactive.

As to `O=C1c2ccccc2C(=O)c2c(O)c(O)cc(O)c21`, the Potency entry in [1], in assay [2], in assay [4], in assay [9], in [5] and in assay [6] was “inactive” in each case. The Potency in assay [7] is 30.6 µM (active). Moreover, the result in [8] was inactive.

Consider `C=C(C)[C@@H]1CCC2=CCC[C@@H](C)[C@]2(C)C1`, for which the Potency entry in assay [1], in assay [7], in assay [4], in [9] and in [5] was “inactive” in each case. Further, the Potency in assay [2] was 24.3 µM (active). In addition, the compound was called inactive in assay [8].

In the case of `CC(CO)CO`, the Potency result in assay [1], in assay [2], in assay [7], in assay [4], in assay [5] and in assay [6] was “inactive” each time. Besides, the compound was classed as inactive in assay [8].

As for `CCCCCCCCCCCCCCN(CCO)CCO`, the Potency result in [1] is “inactive”. Also, the Potency is 19.3 µM (active) in assay [2], 61.1 µM (active) in assay [7], 54.5 µM (active) in [4] and 48.6 µM (active) in assay [5].

On to `NCCNCCO`, for which the Potency entry in assay [1], in assay [2], in assay [7], in assay [4], in [5] and in [6] was “inactive” in each case. For the same compound, the outcome in [8] was inactive.

Turning to `C[C@@]12CCC[C@H]1[C@@H]1CC[C@H]3C[C@@H](O)CC[C@]3(C)[C@H]1CC2`, the Potency entry in assay [1], in assay [7], in assay [4] and in [5] was “inactive” throughout. Further, in assay [2], the Potency is 23.7 µM (active). Further, in assay [8], the call was inactive.

Take `CC1(C)S[C@@H]2[C@H](NC(=O)C(c3ccccc3)S(=O)(=O)O)C(=O)N2[C@H]1C(=O)O` (stereo not given in full): the Potency entry in assay [1], in assay [2], in [7], in [4], in [5] and in assay [6] was “inactive” throughout. Besides, in assay [8], the result was inactive.
